Assay results reported in PubChem BioAssay (NCI).
The panel holds about 83,000 compounds, 20% with a hit somewhere; the sample as a whole holds those more often.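 Compound tested at a single concentration for 48 hours in 96-well plates; a percent growth value below 10 was scored as active.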 A number with no mark means an inactive call. The source made the active and inactive calls.

Legend:
Test in all cases: NCI-60 one-dose screen, 48 h (100 = growth as untreated, 0 = no growth, -100 = all killed)
Details in all cases: 10 µM unless noted
[1] = tested on: HCT-15 colon
[2] = tested on: HT29 colon
[3] = tested on: SNB-75 CNS
[4] = tested on: U251 CNS
[5] = tested on: PC-3 prostate
[6] = tested on: SK-MEL-5 melanoma
[7] = tested on: UACC-62 melanoma
[8] = tested on: LOX IMVI melanoma
[9] = tested on: SK-MEL-28 melanoma
[10] = tested on: SK-MEL-2 melanoma
[11] = tested on: EKVX NSCLC
[12] = tested on: SN12C renal
[13] = tested on: UO-31 renal
[14] = tested on: TK-10 renal
[15] = tested on: ACHN renal
[16] = tested on: CAKI-1 renal
[17] = tested on: A498 renal
[18] = tested on: CCRF-CEM leukemia
[19] = tested on: MOLT-4 leukemia
[20] = tested on: SNB-19 CNS

c1ccc(-c2ccc3c(c2)C2(CCNCC2)CN3)cc1
growth [1]: 99.6%
growth [2]: 96.5%
growth [3]: 73.8%
growth [4]: 102%
growth [5]: 86.9%
growth [6]: 99.1%
growth [7]: 84.6%
growth [8]: 89.9%
growth [9]: 110%
growth [10]: 93.4%
growth [11]: 75.9%
growth [12]: 98.7%
growth [13]: 66.1%
growth [14]: 125%
growth [15]: 93%
growth [16]: 93%
growth [17]: 104%
growth [18]: 112%
growth [19]: 85.7%

CCn1cc(C(=O)N/N=C/c2cccc(F)c2)c(=O)c2cc(F)c(N3CCNC(C)C3)c(F)c21 (configuration not stated)
growth [1]: -81.8% (active)
growth [2]: -87.2% (active)
growth [3]: 90.1%
growth [4]: -74.3% (active)
growth [5]: 69.6%
growth [6]: 52.6%
growth [7]: 64.8%
growth [8]: -90.9% (active)
growth [9]: -64.3% (active)
growth [10]: 104%
growth [11]: 50.7%
growth [12]: -4.46% (active)
growth [13]: 20.6%
growth [15]: 74.4%
growth [16]: 66.7%
growth [17]: 99.2%
growth [18]: -47% (active)
growth [19]: -26% (active)

COC12C=C/C(=C(/C(=O)OCc3csc(SC)n3)C(=O)CCCCCCCCC3(OC)C=C/C(=C(/C(=O)OCc4cnc(SC)s4)C(=O)CCCCCCCC1)O3)O2 (configuration not stated)
growth [1]: 76.8%
growth [2]: 27.5%
growth [3]: 98.3%
growth [4]: 36.9%
growth [5]: 27.4%
growth [6]: 11.3%
growth [7]: 6.98% (active)
growth [8]: -22.9% (active)
growth [9]: 36.3%
growth [10]: 55.8%
growth [11]: 33.5%
growth [13]: 43.5%
growth [14]: 47.6%
growth [15]: 6% (active)
growth [16]: 68%
growth [17]: 34.9%
growth [18]: 14.6%
growth [19]: 1.34% (active)

CCOC(=O)NCCCC(=O)NCCc1ccccc1
growth [1]: 118%
growth [2]: 110%
growth [3]: 109%
growth [4]: 99.6%
growth [5]: 99.5%
growth [6]: 99.8%
growth [7]: 107%
growth [8]: 94.2%
growth [9]: 114%
growth [10]: 110%
growth [11]: 112%
growth [12]: 106%
growth [13]: 90.3%
growth [14]: 104%
growth [15]: 111%
growth [16]: 99.5%
growth [17]: 106%
growth [18]: 108%
growth [19]: 101%

COc1ccc(/C=C2\CN(C(=O)C(Cl)Cl)C/C(=C\c3ccc(OC)c(OC)c3)C2=O)cc1OC
growth [1]: -38.9% (active)
growth [2]: 10.8%
growth [3]: 10.9%
growth [4]: -17.4% (active)
growth [5]: -7.16% (active)
growth [6]: -58.8% (active)
growth [7]: -59.6% (active)
growth [8]: -67.8% (active)
growth [9]: -8.59% (active)
growth [10]: 14.9%
growth [11]: 8.31% (active)
growth [12]: -60.6% (active)
growth [13]: -99% (active)
growth [14]: 22%
growth [15]: -82.7% (active)
growth [16]: -17.2% (active)
growth [17]: -48.2% (active)
growth [18]: 12%
growth [19]: 5.43% (active)

COc1cc(/C=C/C(=O)c2cccc(-n3cc(-c4ccc(Cl)cc4)[nH]c3=O)c2)ccc1O
growth [1]: 37.8%
growth [2]: 27%
growth [3]: 50.3%
growth [4]: 32.4%
growth [5]: 34.2%
growth [6]: 68.1%
growth [7]: 64.3%
growth [8]: 13.1%
growth [9]: 58.6%
growth [10]: 58.5%
growth [11]: 68.7%
growth [12]: 46.4%
growth [13]: 31.2%
growth [14]: 104%
growth [15]: 60.4%
growth [16]: 37.2%
growth [17]: 106%
growth [18]: 19.5%
growth [19]: 24.2%

COc1ccc2cc(-c3nc4ccc(C)cn4c3NCc3ccco3)c(=O)[nH]c2c1
growth [1]: 75.8%
growth [2]: 79.9%
growth [3]: 56%
growth [4]: 75.1%
growth [5]: 46.1%
growth [6]: 56.9%
growth [7]: 46%
growth [8]: 75.8%
growth [9]: 81.8%
growth [10]: 105%
growth [11]: 55.9%
growth [12]: 76.1%
growth [13]: 47.8%
growth [14]: 71%
growth [15]: 45.4%
growth [16]: 50.8%
growth [17]: 43.8%
growth [18]: 62.3%
growth [19]: 52.7%

COc1cc2ncnc(Nc3ccc(F)c(Cl)c3)c2cc1OCC(=O)N1CCOCC1
growth [1]: 96.6%
growth [2]: 91.8%
growth [3]: 102%
growth [4]: 102%
growth [5]: 94.3%
growth [6]: 98.4%
growth [7]: 86.6%
growth [8]: 97.8%
growth [9]: 106%
growth [10]: 87.1%
growth [11]: 63.3%
growth [12]: 80.3%
growth [13]: 52.4%
growth [14]: 20.8%
growth [15]: 31.9%
growth [16]: 48.4%
growth [17]: 66.2%
growth [18]: 91.6%
growth [19]: 91.5%

CCOC(=O)C1=C(CC(O)c2ccc(OC)cc2OC)NC(=O)NC1c1ccccc1 (configuration not stated)
growth [1]: 110%
growth [2]: 100%
growth [3]: 87.3%
growth [4]: 106%
growth [5]: 95.3%
growth [6]: 95.5%
growth [7]: 89.8%
growth [8]: 94.5%
growth [9]: 115%
growth [10]: 120%
growth [11]: 105%
growth [12]: 105%
growth [13]: 95.8%
growth [14]: 120%
growth [15]: 109%
growth [16]: 92.2%
growth [17]: 122%
growth [18]: 95.3%
growth [19]: 17.2%

CCN1C(=O)N(CC)C2C1NN=c1s/c(=C\c3ccc(OC)cc3)c(=O)n12 (configuration not stated)
growth [1]: 10.3%
growth [2]: 3.44% (active)
growth [3]: 23%
growth [4]: 7.45% (active)
growth [5]: 26.5%
growth [6]: -10.8% (active)
growth [8]: 17.1%
growth [9]: 56.4%
growth [10]: 34.5%
growth [11]: 51.9%
growth [12]: 24.9%
growth [13]: 39.3%
growth [15]: 28.5%
growth [16]: 25.5%
growth [17]: 11.8%
growth [18]: 9.06% (active)
growth [19]: 14%

NC(=O)c1ccccc1OCC(=O)Nc1ccc(Cl)c(Cl)c1
growth [1]: 102%
growth [2]: 113%
growth [3]: 83.3%
growth [20]: 93.2%
growth [4]: 97.3%
growth [6]: 99.9%
growth [8]: 108%
growth [9]: 107%
growth [10]: 107%
growth [11]: 92.2%
growth [12]: 101%
growth [13]: 84.1%
growth [14]: 143%
growth [15]: 89.3%
growth [16]: 70.6%
growth [17]: 93.7%
growth [18]: 92.3%
growth [19]: 89%

O=S(=O)(N=C1C(Cl)=C(Cl)C(=NS(=O)(=O)c2ccccc2)C(Cl)=C1Cl)c1ccccc1
growth [1]: 7.28% (active)
growth [2]: 14%
growth [3]: 132%
growth [4]: 59.8%
growth [5]: 121%
growth [6]: 87%
growth [7]: 67.1%
growth [8]: 54.6%
growth [9]: 89.5%
growth [10]: 14%
growth [11]: 107%
growth [12]: 87.6%
growth [13]: 89.5%
growth [14]: 95.3%
growth [15]: -22.5% (active)
growth [16]: 5% (active)
growth [17]: 96.8%
growth [18]: 73.6%
growth [19]: 55%

Cc1cc(C(=O)CCCC(=O)c2cc(C)c(O)c(C)c2)cc(C)c1O
growth [1]: 79.2%
growth [2]: 92.3%
growth [3]: 69.7%
growth [4]: 89.6%
growth [5]: 84.1%
growth [6]: 29.2%
growth [7]: 96.8%
growth [8]: 87.2%
growth [9]: 105%
growth [10]: 101%
growth [11]: 111%
growth [13]: 83.6%
growth [14]: 105%
growth [15]: 91%
growth [16]: 93.5%
growth [17]: 91.9%
growth [18]: 96.6%
growth [19]: 106%

O=C(OCc1ccc2c(Cl)cc(Cl)c(O)c2n1)N1CCN(C(=O)c2cc3ccccc3[nH]2)CC1
growth [1]: 22.2%
growth [2]: 59.3%
growth [3]: 36.3%
growth [4]: 13.6%
growth [5]: 24.9%
growth [6]: 25.1%
growth [7]: -2.56% (active)
growth [8]: 24.6%
growth [9]: 39.2%
growth [10]: 27.2%
growth [11]: 23.5%
growth [12]: 28.1%
growth [13]: 4.4% (active)
growth [14]: 42.6%
growth [15]: 11.6%
growth [16]: 17.1%
growth [17]: 14.2%
growth [18]: 21%
growth [19]: 20.5%

Cn1c(C#N)ccc1-c1ccc(F)c(NC(=O)c2ccc(F)cc2)c1
growth [1]: 66.6%
growth [2]: 47.5%
growth [3]: 71.4%
growth [4]: 73.4%
growth [5]: 80.9%
growth [6]: 75.9%
growth [7]: 60.8%
growth [8]: 69.8%
growth [9]: 86.5%
growth [10]: 60.3%
growth [11]: 82.2%
growth [12]: 82.2%
growth [13]: 64%
growth [14]: 86%
growth [15]: 84.4%
growth [16]: 73.9%
growth [17]: 73.3%
growth [18]: 68.8%
growth [19]: 47.6%

C=C1C(=O)O[C@@H]2C3C(=C(C)CC[C@@H]12)CC1O[C@]13C (some centres not stated)
growth [1]: 50.4% [6.75 µM]
growth [2]: 85.5% [6.75 µM]
growth [3]: 86.1% [6.75 µM]
growth [4]: 90.3% [6.75 µM]
growth [5]: 85.2% [6.75 µM]
growth [6]: 55.6% [6.75 µM]
growth [8]: 51.8% [6.75 µM]
growth [9]: 90.4% [6.75 µM]
growth [10]: 90.4% [6.75 µM]
growth [11]: 91.5% [6.75 µM]
growth [12]: 86.6% [6.75 µM]
growth [13]: 54.5% [6.75 µM]
growth [14]: 40.5% [6.75 µM]
growth [15]: 73.2% [6.75 µM]
growth [16]: 90.1% [6.75 µM]
growth [17]: 103% [6.75 µM]
growth [18]: 23.2% [6.75 µM]
growth [19]: 84% [6.75 µM]
